Laboratory results published in the supplement of paper PMC11732987, “Enantioselective OTUD7B fragment discovery through chemoproteomics screening and high-throughput optimisation” (Communications Chemistry, 2025).

Experiments:
Assay in all cases: log2 ratio of Biotin-Ahx-Ub-VS probe labelling (fragment/DMSO); higher = less target engagement (more negative = stronger competition), active = hit call of the paper (q ≤ 0.05, log2 ratio ≤ -1)
Conditions in all cases: compound concentration: 200 uM; treatment time: 3 h
[1] = biological target: T1, USP19 (UniProt O94966)
T1 sequence (whole entry): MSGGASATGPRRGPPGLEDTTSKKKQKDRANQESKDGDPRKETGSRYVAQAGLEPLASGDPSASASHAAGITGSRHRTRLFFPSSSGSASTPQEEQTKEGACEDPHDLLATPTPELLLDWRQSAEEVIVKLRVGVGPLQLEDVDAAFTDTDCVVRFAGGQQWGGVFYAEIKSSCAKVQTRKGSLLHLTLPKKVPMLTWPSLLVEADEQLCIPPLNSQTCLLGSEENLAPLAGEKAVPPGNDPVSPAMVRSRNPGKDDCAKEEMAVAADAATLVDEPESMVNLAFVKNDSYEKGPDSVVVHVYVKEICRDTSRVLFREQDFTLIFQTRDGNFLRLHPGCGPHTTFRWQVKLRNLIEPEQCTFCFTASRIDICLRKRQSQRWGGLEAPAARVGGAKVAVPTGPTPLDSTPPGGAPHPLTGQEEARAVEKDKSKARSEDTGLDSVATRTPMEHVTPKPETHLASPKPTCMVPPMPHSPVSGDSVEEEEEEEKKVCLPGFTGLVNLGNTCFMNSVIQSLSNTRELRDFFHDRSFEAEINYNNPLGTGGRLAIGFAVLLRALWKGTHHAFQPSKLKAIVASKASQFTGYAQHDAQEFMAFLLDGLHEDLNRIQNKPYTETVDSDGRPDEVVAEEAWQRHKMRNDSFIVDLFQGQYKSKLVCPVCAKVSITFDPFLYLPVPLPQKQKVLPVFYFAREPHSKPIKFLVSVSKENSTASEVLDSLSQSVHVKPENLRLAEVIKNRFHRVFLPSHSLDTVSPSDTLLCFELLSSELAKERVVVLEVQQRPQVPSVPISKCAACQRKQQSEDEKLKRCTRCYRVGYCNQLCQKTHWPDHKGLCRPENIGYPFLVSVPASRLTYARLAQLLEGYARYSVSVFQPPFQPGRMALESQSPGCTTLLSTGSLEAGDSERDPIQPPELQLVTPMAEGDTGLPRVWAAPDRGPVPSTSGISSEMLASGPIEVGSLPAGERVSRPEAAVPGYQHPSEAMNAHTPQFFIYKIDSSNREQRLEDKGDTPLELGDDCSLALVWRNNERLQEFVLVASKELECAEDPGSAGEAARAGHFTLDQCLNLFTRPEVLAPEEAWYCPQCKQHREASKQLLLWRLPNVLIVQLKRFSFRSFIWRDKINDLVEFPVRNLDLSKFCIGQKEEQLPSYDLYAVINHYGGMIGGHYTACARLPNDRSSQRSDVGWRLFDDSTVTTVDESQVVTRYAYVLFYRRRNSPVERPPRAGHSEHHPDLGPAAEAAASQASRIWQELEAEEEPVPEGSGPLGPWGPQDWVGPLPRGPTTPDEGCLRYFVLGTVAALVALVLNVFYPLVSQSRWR
Outline: (§1)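 Labelling with Biotin-Ahx-Ub-VS (0.5 µM final, 1 h) followed a 3 h triplicate treatment of HEK293T lysate (495 µg per sample, Tris/CHAPS/IGEPAL buffer with protease inhibitors) with fragment at 200 µM or vehicle. Labelled DUBs were NeutrAvidin-enriched, digested with LysC and trypsin, and run by diaPASEF LC-MS/MS. The values, average log2 fragment/vehicle ratios by unpaired t-test, come from global-median-normalised Spectronaut label-free quantities. Proteins with ≥2 unique peptides were used.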

[2] = biological target: T2, USP22 (UniProt Q9UPT9)
T2 sequence (whole entry): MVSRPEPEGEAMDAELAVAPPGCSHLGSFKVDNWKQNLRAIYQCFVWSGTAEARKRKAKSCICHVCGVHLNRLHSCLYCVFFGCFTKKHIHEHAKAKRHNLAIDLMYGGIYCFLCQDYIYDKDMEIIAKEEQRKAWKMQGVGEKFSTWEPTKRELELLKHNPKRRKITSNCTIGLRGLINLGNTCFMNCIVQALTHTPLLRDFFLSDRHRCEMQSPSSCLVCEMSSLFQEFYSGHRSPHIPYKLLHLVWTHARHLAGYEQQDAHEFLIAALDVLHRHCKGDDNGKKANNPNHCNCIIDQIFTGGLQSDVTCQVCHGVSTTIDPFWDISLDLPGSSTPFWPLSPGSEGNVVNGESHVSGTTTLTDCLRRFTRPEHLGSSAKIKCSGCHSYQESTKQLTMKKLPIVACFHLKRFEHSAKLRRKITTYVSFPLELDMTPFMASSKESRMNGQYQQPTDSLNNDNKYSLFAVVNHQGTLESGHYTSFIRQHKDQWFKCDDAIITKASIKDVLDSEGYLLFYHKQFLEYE
Outline: as §1

[3] = biological target: USP24 (UniProt Q9UPU5)
Sequence of USP24 (Q9UPU5 whole entry): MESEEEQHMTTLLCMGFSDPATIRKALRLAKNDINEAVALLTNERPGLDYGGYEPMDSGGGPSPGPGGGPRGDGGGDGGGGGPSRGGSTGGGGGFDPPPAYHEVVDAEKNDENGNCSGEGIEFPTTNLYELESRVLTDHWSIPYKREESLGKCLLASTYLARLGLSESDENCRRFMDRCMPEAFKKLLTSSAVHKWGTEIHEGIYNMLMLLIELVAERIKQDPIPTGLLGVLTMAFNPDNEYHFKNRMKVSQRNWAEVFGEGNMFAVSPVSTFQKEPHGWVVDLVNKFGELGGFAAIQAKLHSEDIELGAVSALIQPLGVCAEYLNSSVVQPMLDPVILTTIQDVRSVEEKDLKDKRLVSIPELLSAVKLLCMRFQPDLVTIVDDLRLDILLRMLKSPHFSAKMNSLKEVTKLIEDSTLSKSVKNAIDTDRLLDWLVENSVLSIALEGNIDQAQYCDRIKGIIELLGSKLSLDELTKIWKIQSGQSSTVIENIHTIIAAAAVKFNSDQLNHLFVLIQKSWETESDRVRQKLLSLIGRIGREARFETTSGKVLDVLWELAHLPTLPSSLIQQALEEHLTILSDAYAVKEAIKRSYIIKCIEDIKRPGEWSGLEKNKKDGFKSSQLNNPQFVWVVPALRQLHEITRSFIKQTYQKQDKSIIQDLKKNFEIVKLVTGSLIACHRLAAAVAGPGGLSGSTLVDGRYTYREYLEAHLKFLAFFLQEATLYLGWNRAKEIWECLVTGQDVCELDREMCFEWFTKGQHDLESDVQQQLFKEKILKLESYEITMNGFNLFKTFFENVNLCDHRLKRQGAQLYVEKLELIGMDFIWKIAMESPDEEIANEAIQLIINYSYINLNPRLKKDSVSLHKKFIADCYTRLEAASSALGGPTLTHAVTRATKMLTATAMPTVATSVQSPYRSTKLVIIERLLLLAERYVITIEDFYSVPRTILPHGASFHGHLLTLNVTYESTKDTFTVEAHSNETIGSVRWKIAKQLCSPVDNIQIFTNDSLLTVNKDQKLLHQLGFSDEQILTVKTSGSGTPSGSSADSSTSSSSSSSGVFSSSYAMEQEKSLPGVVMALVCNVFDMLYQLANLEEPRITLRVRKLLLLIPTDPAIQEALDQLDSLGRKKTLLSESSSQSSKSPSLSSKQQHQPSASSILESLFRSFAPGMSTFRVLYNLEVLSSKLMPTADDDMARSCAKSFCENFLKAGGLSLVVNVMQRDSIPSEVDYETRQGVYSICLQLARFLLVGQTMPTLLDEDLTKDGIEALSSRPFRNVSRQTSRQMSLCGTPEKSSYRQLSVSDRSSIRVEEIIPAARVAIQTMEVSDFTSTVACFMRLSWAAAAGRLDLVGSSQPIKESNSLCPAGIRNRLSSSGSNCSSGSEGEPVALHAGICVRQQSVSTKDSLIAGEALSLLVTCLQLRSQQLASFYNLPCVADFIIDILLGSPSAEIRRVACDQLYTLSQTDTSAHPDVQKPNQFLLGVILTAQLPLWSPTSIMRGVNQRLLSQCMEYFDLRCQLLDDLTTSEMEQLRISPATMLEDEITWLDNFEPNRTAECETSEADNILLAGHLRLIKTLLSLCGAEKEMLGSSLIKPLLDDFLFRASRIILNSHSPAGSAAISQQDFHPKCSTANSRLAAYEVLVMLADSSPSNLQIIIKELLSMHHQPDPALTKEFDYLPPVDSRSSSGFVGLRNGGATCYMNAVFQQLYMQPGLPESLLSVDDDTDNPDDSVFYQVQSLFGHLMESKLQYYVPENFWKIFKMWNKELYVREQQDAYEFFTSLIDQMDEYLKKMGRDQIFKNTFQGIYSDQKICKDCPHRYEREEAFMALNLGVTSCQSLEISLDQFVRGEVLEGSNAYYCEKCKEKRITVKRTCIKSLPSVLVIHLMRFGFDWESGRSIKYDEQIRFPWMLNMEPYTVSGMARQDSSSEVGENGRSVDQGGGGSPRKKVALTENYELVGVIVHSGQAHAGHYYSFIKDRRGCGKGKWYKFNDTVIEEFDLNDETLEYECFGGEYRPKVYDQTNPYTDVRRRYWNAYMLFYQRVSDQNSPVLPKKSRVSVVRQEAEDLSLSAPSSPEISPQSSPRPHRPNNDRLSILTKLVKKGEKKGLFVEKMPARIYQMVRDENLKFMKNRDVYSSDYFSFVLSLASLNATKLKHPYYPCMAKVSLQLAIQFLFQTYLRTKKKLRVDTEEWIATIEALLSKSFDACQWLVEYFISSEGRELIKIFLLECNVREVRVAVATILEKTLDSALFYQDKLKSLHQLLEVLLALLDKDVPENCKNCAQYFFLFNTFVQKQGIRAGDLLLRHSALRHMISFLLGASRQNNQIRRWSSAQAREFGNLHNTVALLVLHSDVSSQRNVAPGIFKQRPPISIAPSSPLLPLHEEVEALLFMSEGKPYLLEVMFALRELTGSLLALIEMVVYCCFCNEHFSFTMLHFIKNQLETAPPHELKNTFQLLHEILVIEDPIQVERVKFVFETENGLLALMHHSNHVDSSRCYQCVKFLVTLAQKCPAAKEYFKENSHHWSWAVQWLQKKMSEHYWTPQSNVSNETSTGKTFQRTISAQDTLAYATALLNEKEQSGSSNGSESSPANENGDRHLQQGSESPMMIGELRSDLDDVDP
Outline: as §1

[4] = biological target: T3, USP25 (UniProt Q9UHP3)
T3 sequence (whole entry): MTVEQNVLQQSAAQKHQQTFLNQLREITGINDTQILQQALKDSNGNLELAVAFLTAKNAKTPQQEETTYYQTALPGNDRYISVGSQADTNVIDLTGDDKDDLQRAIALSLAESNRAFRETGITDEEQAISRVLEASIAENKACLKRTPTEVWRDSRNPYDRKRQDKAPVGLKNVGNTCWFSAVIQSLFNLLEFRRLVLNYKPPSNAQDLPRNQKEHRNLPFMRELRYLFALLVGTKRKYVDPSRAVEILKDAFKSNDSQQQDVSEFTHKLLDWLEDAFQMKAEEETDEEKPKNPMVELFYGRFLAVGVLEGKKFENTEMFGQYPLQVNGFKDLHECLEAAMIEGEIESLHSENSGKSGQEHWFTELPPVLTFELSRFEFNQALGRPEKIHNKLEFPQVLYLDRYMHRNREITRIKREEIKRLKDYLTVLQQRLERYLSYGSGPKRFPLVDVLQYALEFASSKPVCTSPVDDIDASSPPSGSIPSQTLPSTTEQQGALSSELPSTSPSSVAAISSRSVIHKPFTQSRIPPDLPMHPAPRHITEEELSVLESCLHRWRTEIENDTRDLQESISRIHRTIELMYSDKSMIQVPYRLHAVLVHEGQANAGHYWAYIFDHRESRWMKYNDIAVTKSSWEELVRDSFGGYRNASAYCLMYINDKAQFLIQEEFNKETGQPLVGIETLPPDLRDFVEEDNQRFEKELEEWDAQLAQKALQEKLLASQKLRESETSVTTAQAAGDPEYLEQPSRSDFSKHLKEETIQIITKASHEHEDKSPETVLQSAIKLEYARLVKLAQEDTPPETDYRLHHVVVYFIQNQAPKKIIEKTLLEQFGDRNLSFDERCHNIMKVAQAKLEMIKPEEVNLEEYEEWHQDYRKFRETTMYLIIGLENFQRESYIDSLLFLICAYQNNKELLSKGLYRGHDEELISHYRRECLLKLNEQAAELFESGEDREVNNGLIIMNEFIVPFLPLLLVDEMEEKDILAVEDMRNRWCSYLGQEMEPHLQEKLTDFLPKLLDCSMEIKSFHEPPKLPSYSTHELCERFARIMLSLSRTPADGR
Outline: as §1

[5] = biological target: T4, USP28 (UniProt Q96RU2)
T4 sequence (whole entry): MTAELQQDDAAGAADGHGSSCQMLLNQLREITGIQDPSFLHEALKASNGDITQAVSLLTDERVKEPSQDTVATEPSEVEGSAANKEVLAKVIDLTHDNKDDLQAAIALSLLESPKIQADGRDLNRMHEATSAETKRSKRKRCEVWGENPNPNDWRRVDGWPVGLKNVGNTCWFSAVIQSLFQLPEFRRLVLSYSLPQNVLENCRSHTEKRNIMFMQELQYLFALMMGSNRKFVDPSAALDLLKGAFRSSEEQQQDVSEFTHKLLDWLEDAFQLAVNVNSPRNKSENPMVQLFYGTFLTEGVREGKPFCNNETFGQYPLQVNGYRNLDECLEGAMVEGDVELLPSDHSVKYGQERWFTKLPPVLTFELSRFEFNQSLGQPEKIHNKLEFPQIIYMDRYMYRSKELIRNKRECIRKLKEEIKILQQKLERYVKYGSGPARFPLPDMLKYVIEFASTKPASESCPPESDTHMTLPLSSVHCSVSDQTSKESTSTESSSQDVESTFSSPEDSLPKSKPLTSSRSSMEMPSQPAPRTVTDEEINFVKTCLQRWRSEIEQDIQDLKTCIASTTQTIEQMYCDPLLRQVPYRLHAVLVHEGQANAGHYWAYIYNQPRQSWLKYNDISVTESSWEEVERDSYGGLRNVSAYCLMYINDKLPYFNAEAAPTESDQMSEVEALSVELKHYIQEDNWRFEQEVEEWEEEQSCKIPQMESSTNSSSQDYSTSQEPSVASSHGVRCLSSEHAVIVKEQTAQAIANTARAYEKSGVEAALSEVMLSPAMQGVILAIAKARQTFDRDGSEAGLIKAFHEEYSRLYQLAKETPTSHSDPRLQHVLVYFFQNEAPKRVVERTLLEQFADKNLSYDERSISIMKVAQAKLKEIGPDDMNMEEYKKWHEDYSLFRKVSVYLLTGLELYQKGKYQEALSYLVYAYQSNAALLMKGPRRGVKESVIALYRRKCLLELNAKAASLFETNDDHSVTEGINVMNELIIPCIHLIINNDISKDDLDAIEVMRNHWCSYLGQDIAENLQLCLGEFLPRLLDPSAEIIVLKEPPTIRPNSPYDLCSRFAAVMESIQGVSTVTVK
Outline: as §1

Measured: log2 ratio of Biotin-Ahx-Ub-VS probe labelling

O=C(CCl)N1CCCC1c1ccsc1 (stereo not given)
inactive: [1] -0.475 | [2] -0.304 | [3] -0.738 | [4] -0.456 | [5] -0.704
